Assay [1] has as its target Lysosomal acid glucosylceramidase (Homo sapiens) (UniProt P04062). Nature of the assay: Glucocerebrosidase-p2 (AID 348; in the data active = potency below about 10 µM; note: potency is the fitted concentration of half-maximal effect). To be noted: purified GBA, blue fluorogenic substrate, 40 min. Summed up:
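Compounds titrated from 0.6 nM upwards against 0.2 nM enzyme in pH 5.9 citric acid/KH2PO4, taurocholate, tween-20; blue fluorogenic substrate 80 uM, 40 min room temperature, stopped and read Ex 365/Em 440 for AC50.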

A short description of assay [2]: AP1 Signaling Pathway (AID 357; active = well fitted curve in either direction with a large enough effect, not every such curve was filed as active;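 note: ME-180 reporter cells stimulated with EGF at its EC50 level; % is set by controls: 0 for no effect and ±100 for the full control effect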). The note with it: ME-180 AP-1-bla reporter, EGF-induced, beta-lactamase ratio, 5 h; at 7.69 µM (top of the series) unless noted. In a few lines:
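Titration-series screen for positive or negative modulators of EC50 EGF-induced signaling in ME-180 cells carrying an AP-1-driven beta-lactamase reporter. After 5 hours at 37 degrees Celsius, CCF4 460nm/530nm emission ratio gave %Activity; AC50 values derived.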

The nature of assay [3]: NFAT Signaling Pathway (AID 444; active = well fitted curve in either direction with a large enough effect, not every such curve was filed as active;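 note: carbachol stimulus at about its EC50 of 1 µM final; % is set by controls: 0 for no effect and ±100 for the full control effect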). The note with it: Jurkat NFAT-bla M1, carbachol, beta-lactamase ratio, 5 h; at 7.69 µM (top of the series) unless noted. Summed up:
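Read-out: CCF4 FRET ratio (460 nm/530 nm) after 1 h RT dye loading, used for %activity and AC50 from titration series. Cells: Jurkat NFAT-β-lactamase/M1 line, treated with compound plus 1 uM carbachol for 5 h, 37 °C.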

The nature of assay [4]: Stat Signaling Pathway (AID 446; active = well fitted curve in either direction with a large enough effect, not every such curve was filed as active;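 note: ME-180 cervical cancer cells given 40 pM IL-6 alongside compound; SIE-controlled beta-lactamase reporter measured as 460/530 nm FRET emission ratio; % is set by controls: 0 for no effect and ±100 for the full control effect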). To be noted: ME-180 SIE beta-lactamase reporter, IL-6 stimulated, 5 h; at 7.69 µM (top of the series) unless noted. Summed up: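 Screening format detects activators and inhibitors alike: ME-180 SIE-bla cells stimulated at 40 pM IL-6 for 5 hrs with compound, then dual-emission beta-lactamase read at 405 nm excitation.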
The target in assay [5] is Glucocorticoid receptor (Homo sapiens) (UniProt P04150). Description: GR-GFP Redistribution (AID 450;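 active = compounds whose dose series gives a full or clear partial fitted curve of increased nuclear translocation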; note: potency is the fitted concentration of half-maximal effect). To be noted: U2OS GR-GFP nuclear translocation, laser cytometry, 2 h.
Sequence of Glucocorticoid receptor (Homo sapiens) (P04150 whole entry, looked up): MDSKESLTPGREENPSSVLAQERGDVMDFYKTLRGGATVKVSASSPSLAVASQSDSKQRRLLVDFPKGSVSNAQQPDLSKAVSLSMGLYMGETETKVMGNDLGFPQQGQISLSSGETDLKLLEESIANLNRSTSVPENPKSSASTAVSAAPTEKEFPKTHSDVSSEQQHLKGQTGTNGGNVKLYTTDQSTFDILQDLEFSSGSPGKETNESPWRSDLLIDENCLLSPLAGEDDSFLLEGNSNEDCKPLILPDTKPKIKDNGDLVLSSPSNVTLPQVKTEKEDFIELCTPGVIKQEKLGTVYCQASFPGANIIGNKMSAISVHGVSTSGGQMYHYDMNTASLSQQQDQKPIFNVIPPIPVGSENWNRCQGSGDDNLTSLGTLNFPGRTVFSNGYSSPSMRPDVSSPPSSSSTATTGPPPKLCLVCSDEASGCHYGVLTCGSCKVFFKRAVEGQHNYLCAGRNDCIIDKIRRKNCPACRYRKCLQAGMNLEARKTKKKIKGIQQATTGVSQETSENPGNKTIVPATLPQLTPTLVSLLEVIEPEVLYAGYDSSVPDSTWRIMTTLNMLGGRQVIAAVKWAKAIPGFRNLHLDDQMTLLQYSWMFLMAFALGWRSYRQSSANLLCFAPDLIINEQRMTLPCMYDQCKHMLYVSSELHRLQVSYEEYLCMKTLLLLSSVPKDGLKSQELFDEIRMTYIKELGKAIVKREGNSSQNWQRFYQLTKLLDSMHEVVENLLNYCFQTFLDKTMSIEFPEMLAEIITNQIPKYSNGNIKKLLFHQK
Assay [6] shares this target. Nature of the assay: GR-EFC Redistribution (AID 451; calls by dose curve; note: potency is the fitted concentration of half-maximal effect). The note with it: CHO-K1 GR-EFC translocation, beta-gal luminescence, 2 h. In a few lines:
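Translocation of GR-ED fusion to nuclear EA restores b-gal, read by luminescence after 1 h room-temperature detection. Engineered CHO-K1 biosensor cells, 1,000/well, exposed 2 h at 37 C to titrations up to 46 uM final.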

Assay [7] concerns the target Mitogen-activated protein kinase 10 (Mus musculus) (UniProt Q61831). Nature of the assay: JNK3 AlphaScreen Assay (AID 530; active = well fitted curve in either direction with a large enough effect, not every such curve was filed as active;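 note: kinase came from lysate of stimulated human HepG2 cells; signal reports phosphorylation of biotinylated GST-cJun 1-79 at Ser73 with 10 µM ATP; % is set by controls: 0 for no effect and ±100 for the full control effect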). Summed up: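 Room-temperature AlphaScreen kinase assay; pre-activated HepG2 lysate as JNK3 source, biotin-GST-cJun(1-79) substrate, 10 uM ATP, compound 15 min preincubation.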
For assay [8], the target named is 3',5'-cyclic-AMP phosphodiesterase 4B (Homo sapiens) (UniProt Q07343). Description: qHTS Assay for Inhibitors of PDE-IV (AID 607; active = well fitted activation curve with a large enough effect in the main read-out, with a control signal flat, not every such curve was filed as active; note: % of control where 0% means no effect). Summed up:
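The readout is membrane depolarisation from a cAMP-sensing CNG channel, detected with a potential dye at ex 535/em 590. Cells were HEK293-derived (endogenous PDE-IV) at 1000 cells/well, titrated up to 22.9 uM final.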
(qHTS replaces the single test concentration by a dilution series.)

Assay [9] addresses Cytochrome P450 2C19 (Homo sapiens) (UniProt P33261). Description: qHTS Assay for Inhibitors and Substrates of Cytochrome P450 2C19 (AID 899). Note: % is set by controls: 0 for no effect and ±100 for the full control effect; nearly all actives have a fitted effect of over 60% in size. Summed up: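 5nM enzyme + 10uM Luciferin-H EGE (=KM), 50mM KPO4; cpd pin-transferred, 10 min 37C; NADPH regen, 60 min 37C; stopped w/ luciferin detection reagent, 20 min; luminescence. Normalized to 57uM ketoconazole (AC100).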
Assay [10] can be described thus: qHTS Assay for Lipid Storage Modulators (AID 1519; calls by dose curve). The note with it: Drosophila S3 cells, BODIPY lipid droplet/cell ratio, laser cytometry, cells loaded with oleic acid; for activity change, negative = inhibition: at 57.5 µM (top of the series). In a few lines: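 Cells seeded at 5,000 per well were treated with compounds over a concentration series and loaded with oleic acid (400 uM, as added). Lipid droplet fluorescence (488 nm excitation, 500-530 nm channel) was read by laser-scanning cytometry and normalized to 20 uM Triacsin C.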

For assay [11], the target named is Dual specificity protein kinase CLK4 (Homo sapiens) (UniProt Q9HAZ1). Nature of the assay: qHTS Assay for Inhibitors of CDC-like Kinase 4 (Kinase-Glo Assay) (AID 1770). Note: % is set by controls: 0 for no effect and ±100 for the full control effect; nearly all actives have a fitted effect of over 65% in size. In a few lines: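 Recombinant human Clk4 (25 nM) phosphorylated RS repeat peptide (100 uM) with 1 uM ATP in Tris pH 7.5/MgCl2/EGTA/DTT/Triton buffer for 4.5 h at room temperature. Residual ATP was quantified by Kinase-Glo luciferase luminescence.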
Sequence of Dual specificity protein kinase CLK4 (Homo sapiens) (Q9HAZ1 whole entry, looked up): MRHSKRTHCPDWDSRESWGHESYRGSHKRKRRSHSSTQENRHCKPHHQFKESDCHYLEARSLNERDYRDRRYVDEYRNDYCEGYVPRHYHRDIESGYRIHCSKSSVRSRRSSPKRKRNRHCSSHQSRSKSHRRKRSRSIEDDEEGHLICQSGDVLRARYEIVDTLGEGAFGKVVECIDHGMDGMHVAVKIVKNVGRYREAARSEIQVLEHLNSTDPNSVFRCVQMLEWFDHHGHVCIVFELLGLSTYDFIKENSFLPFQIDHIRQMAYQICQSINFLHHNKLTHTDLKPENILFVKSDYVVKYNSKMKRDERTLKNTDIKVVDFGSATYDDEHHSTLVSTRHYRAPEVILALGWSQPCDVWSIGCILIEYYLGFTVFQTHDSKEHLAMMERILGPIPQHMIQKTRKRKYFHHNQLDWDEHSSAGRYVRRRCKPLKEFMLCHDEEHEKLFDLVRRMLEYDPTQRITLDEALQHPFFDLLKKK

The target is the same in assay [12]. Description: qHTS Assay for Inhibitors of CDC-like Kinase 4 (ADP-Glo Assay) (AID 1771). Note: % is set by controls: 0 for no effect and ±100 for the full control effect; nearly all actives have a fitted effect of over 70% in size. Summed up:
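Kinase reaction: Clk4 at 25 nM, RS repeat peptide substrate at 100 uM, ATP at 1 uM, 1 hr, room temperature. Product ADP detected as luciferase signal via ADP-Glo.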

Assay [13] shares this target. Description: qHTS Assay for Inhibitors of CDC-like Kinase 4 (ADP-FP Assay) (AID 1795). Note: % is set by controls: 0 for no effect and ±100 for the full control effect; nearly all actives have a fitted effect of over 60% in size. Summed up: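 Recombinant human Clk4 (6.25 nM) phosphorylated RS repeat peptide (100 uM) with 1 uM ATP in Tris pH 7.5/MgCl2/EGTA/DTT/Triton buffer for one hour. ADP was quantified by Transcreener competitive fluorescence polarization against an ADP calibration curve.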
In assay [14] the target is Ubiquitin carboxyl-terminal hydrolase 1 (Homo sapiens) (UniProt O94782). Nature of the assay: Inhibitors of USP1/UAF1: Pilot qHTS (AID 504865).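 Note: rhodamine fluorescence freed from ubiquitin-rhodamine substrate followed over time; top concentration of the series differs between compounds; % is set by controls: 0 for no effect and ±100 for the full control effect; nearly all actives have a fitted effect of over 35% in size.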 In a few lines: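 USP1/UAF1 complex (1nM) preincubated with compound 15 min at room temperature, then Ub-Rho substrate (150nM final) added. Fluorescence read kinetically at 480/540 nm, 6 reads every 60 seconds. Buffer: 50mM HEPES pH 7.8, 0.5mM EDTA, 0.1 mg/ml BSA, 1mM TCEP, 0.01% Tween-20.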
Sequence of Ubiquitin carboxyl-terminal hydrolase 1 (Homo sapiens) (O94782 whole entry, looked up): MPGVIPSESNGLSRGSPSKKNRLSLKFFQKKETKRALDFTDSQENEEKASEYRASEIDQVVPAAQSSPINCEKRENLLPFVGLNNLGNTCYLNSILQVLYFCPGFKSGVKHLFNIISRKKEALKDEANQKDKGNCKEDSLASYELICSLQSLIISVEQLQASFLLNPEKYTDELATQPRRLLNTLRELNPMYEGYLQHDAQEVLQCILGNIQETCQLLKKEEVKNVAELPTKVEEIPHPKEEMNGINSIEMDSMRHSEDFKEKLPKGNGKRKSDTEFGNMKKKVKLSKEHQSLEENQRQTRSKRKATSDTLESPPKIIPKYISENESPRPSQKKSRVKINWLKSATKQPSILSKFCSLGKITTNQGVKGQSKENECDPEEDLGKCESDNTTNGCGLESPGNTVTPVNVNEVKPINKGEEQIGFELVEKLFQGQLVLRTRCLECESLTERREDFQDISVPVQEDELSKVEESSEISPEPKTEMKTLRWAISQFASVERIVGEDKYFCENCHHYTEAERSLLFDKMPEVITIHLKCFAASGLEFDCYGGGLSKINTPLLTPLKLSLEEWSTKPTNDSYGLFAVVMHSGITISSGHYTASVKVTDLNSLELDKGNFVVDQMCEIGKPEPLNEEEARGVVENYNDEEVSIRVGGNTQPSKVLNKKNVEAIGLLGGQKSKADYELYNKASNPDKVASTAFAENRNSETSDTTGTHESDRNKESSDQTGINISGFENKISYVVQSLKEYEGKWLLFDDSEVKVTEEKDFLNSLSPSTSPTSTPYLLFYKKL

Assay [15] in a line: Counterscreen qHTS for small molecule stabilizers of the endoplasmic reticulum resident proteome: GLuc-NoTag assay (AID 1508627).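 Note: SH-SY5Y cells given compound then 100 nM thapsigargin to empty ER calcium; 0% = thapsigargin alone and -100% = DMSO vehicle control.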 In a few lines: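 Luminescence of Gaussia luciferase secreted into the medium (coelenterazine, 0.07x final, unlysed cells) was the read-out. Human SH-SY5Y neuroblastoma cells constitutively secreting untagged GLuc received compound for 19 h, then 100 nM thapsigargin for 4 h.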
In general terms: The purpose of a counterscreen is to sort out artefacts and off-target activity.

The nature of assay [16]: Confirmation and Secondary Assay for Modulators of Hemoglobin Beta Chain Splicing at IVS2 654 locus (AID 910).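 Note: HeLa cells stably carrying EGFP split by mutant beta-globin IVS2-654 intron; per-well total GFP intensity by laser scanning cytometry after 2-day treatment; % of control where 0% means no effect.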 Summed up:
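Readout: per-well total peak green fluorescence (488 nm ex, 500–520 nm em) from objects 5–250 µm, reflecting correct splicing of an EGFP-654 reporter. Compounds were applied for 2 days at 37 °C to overnight-plated HeLa EGFP-654 cells; controls were DMSO and 500 nM IVS2-654 PNA.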

The nature of assay [17]: Confirmation and Secondary Assay for Modulators of Hemoglobin Beta Chain Splicing at IVS2 705 locus (AID 930).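 Note: HeLa cells stably expressing the EGFP-705 splicing reporter; GFP fluorescence per well restored by corrected splicing of the IVS2-705 intron in EGFP; % of control where 0% means no effect.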 In a few lines: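 Per-well GFP, captured at 1 x 8 µm resolution with 488 nm excitation, served as the read-out for HeLa EGFP-705 cells incubated 2 days with test compound versus DMSO.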
Assay [18] deals with Cytochrome P450 1A2 (Homo sapiens) (UniProt P05177). Description: p450-cyp1a2 (AID 410; calls by dose curve; note: potency is the fitted concentration of half-maximal effect). Summed up: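 Inhibition was calculated relative to 57 uM furafylline (full inhibition). The reaction used human CYP1A2 at 20nM with Luciferin-ME at its Km, 100uM, driven by an NADPH-regenerating system for 60 min at room temperature.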
Sequence of Cytochrome P450 1A2 (Homo sapiens) (P05177 whole entry, looked up): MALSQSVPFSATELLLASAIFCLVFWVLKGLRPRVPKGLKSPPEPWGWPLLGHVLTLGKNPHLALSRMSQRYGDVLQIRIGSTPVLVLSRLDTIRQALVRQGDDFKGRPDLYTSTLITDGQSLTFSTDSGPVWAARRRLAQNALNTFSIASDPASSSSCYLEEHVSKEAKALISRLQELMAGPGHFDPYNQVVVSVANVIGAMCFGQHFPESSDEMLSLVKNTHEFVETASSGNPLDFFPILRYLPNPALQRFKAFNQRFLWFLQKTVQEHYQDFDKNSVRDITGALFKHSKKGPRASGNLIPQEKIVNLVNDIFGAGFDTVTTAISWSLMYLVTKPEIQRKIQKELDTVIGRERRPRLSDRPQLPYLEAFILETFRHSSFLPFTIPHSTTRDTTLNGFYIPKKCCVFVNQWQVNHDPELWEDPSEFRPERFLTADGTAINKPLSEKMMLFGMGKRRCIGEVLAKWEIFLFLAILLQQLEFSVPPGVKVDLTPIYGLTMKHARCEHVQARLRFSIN
The target in assay [19] is Cytochrome P450 3A4 (Homo sapiens) (UniProt P08684). Description: qHTS Assay for Activators of Cytochrome P450 3A4 (AID 885). Note: nearly all actives have a fitted effect of over 65% in size. In a few lines: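 Steps: enzyme/substrate mix dispensed; compound added, 10 min RT; NADPH regeneration solution added, 60 min RT; luciferin detection buffer stops reaction; 20 min later luminescence measured.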
Sequence of Cytochrome P450 3A4 (Homo sapiens) (P08684 whole entry, looked up): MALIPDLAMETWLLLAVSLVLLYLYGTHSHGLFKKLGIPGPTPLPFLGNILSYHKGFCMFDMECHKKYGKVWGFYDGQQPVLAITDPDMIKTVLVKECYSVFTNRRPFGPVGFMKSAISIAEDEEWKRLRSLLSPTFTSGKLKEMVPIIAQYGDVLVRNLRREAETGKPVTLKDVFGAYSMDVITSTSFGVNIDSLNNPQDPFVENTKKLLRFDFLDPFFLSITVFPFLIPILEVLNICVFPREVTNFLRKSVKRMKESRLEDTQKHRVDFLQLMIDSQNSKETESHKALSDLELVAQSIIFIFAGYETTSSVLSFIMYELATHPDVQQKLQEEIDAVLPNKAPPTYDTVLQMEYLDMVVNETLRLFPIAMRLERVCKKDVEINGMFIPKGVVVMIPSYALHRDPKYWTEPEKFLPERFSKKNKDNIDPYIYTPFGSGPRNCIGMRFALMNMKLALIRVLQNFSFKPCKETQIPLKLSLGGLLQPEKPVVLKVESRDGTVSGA
Assay [20] can be described thus: qHTS Assay for Identification of Small Molecule Agonists for Hypoxia Response Element Signaling Pathway (AID 914; active = well fitted activation curve with a large enough effect in the signal ratio, with a control signal flat, not every such curve was filed as active; the % refers to the signal ratio; note: potency is the fitted concentration of half-maximal effect). The note with it: ME-180 (cervical carcinoma) HRE-bla reporter, beta-lactamase ratio, CoCl2, 17 h; activation: stronger effect = higher value. In a few lines:
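In Opti-MEM containing 0.5% dialyzed FBS and 10 mM HEPES, ME-180 HRE-bla cells received a compound titration and EC50 CoCl2. They were incubated 17 hours, then CCF4-loaded 2.5 hours at room temperature before ratio reading.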

Assay [21] in a line: Cell Viability qHTS for small molecule stabilizers of the endoplasmic reticulum resident proteome (AID 1508629). To be noted: cell viability counter-screen, 100 nM thapsigargin for final 4 h.
Where [22] appears, read: measured here: cell count channel max response.
[23] abbreviates: measured here: lipid channel max response.

This is an account of results in PubChem BioAssay (NCATS).

Inconclusive results are not listed. Active and inactive are the calls of the source. Unless noted, calls come from the whole dose curve; as a rule, active = well fitted curve in the direction sought with a large enough effect; inconclusive = small, poorly fitted or top-dose-only effect, or another doubt; inactive = no such curve, though single readings can be large; an effect the other way counts as inactive or inconclusive.

Sequence of 3',5'-cyclic-AMP phosphodiesterase 4B (Homo sapiens) (Q07343 whole entry, looked up): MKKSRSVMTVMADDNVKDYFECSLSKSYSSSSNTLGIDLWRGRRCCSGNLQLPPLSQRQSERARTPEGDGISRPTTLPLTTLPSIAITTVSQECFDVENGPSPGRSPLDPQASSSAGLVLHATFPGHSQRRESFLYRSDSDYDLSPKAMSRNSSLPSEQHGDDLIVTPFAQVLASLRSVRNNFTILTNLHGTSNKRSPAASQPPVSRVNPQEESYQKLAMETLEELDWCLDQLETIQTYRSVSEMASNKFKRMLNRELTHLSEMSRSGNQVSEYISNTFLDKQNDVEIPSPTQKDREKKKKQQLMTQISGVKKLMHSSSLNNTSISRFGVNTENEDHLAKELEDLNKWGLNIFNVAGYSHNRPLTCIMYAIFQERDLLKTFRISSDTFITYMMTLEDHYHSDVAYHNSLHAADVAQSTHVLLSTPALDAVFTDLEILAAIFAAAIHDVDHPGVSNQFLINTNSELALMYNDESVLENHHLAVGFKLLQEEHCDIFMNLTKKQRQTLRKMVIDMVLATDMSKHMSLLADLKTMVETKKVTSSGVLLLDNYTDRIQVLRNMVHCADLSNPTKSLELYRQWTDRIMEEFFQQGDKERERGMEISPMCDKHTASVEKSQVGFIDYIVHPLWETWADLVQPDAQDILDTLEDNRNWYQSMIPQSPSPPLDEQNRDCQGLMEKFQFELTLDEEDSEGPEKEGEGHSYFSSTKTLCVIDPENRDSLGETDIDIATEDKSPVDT
Sequence of Lysosomal acid glucosylceramidase (Homo sapiens) (P04062 whole entry, looked up): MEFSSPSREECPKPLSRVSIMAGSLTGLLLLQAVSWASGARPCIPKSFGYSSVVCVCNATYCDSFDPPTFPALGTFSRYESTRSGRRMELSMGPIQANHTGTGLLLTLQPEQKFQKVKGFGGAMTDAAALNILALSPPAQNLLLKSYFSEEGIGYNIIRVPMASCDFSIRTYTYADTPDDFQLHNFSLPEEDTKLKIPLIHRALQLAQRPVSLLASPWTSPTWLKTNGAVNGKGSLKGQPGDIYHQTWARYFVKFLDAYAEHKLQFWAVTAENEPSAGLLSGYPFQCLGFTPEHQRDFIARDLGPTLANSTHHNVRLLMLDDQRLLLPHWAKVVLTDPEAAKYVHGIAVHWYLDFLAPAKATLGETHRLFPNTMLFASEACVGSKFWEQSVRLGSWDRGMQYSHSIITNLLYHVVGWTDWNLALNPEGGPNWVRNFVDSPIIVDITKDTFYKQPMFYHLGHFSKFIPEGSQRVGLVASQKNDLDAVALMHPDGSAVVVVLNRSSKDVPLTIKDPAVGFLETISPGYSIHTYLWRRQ
Sequence of Cytochrome P450 2C19 (Homo sapiens) (P33261 whole entry, looked up): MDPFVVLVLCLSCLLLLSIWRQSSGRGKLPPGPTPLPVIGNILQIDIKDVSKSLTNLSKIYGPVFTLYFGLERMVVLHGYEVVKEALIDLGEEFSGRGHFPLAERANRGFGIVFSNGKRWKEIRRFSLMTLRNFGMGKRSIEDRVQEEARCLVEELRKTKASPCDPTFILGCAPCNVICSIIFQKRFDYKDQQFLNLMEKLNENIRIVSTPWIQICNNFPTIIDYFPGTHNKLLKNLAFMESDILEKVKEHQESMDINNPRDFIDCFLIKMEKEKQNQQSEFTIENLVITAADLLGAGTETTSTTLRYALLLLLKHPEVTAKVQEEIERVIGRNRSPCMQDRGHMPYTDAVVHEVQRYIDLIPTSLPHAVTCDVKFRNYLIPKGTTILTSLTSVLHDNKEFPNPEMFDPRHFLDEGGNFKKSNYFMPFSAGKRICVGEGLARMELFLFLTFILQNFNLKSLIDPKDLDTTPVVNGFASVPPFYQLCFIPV

As to `FC(F)(F)c1ccccc1-c1nc(NC2CCNCC2)c2ccccc2n1`, the Potency was > 11.4 µM (inactive) in assay [1], > 46 µM (inactive) in [5] and > 46 µM (inactive) in assay [6]. Further, the figures for the activity change, negative = inhibition in [2], in assay [3] and in assay [10] were 9.18% (inactive), 7.17% (inactive) and 1.75% (inactive), respectively. Also, in assay [4], the activity, negative = inhibition is 1.97% (inactive). Also, the result in assay [7] was inactive. For the same molecule, the Potency result in assay [8], in assay [9], in assay [11], in assay [12], in assay [13] and in assay [14] was “inactive” in each case. Besides, the Potency entry in assay [15] is “inactive”. Further, the max response worked out at 19.6% in assay [10] (setting [22]) and 17.3% in assay [10] (setting [23]).
With `COc1ccccc1-c1cncnc1NCCN1CCOCC1`, the figures for the Potency in assay [1], in [5] and in assay [6] were > 11.4 µM (inactive), > 46 µM (inactive) and > 46 µM (inactive), respectively. In assay [4], the activity, negative = inhibition is 1.09% (inactive). Further, the call in assay [7], in [16] and in [17] was inactive. Besides, the Potency entry in [8], in [14] and in [15] was “inactive” in each case. Also, in assay [10], the activity change, negative = inhibition was 0.65% (inactive). Also, the results for the max response in assay [10] (setting [22]) and in assay [10] (setting [23]) were 4.25% and 4.66%, respectively.
As to `COc1cccc(Cn2c(=O)c(-c3ccccc3)nc3cnc(N4CCNCC4)nc32)c1`, the Potency in assay [1] was > 11.4 µM (inactive); in assay [18], 3.16 µM (active); in assay [5], > 9.22 µM (inactive); in assay [6] it was > 46 µM (inactive); in assay [20], 3.16 µM (active). Also, the Potency result in assay [8], in [19], in [11], in [12], in assay [14] and in assay [15] was “inactive” in each case. The activity change, negative = inhibition in assay [10] is 4.45% (inactive). In addition, the max response in assay [10] (setting [22]) was determined as 8.56%; in [10] (setting [23]), 11.2%.
In the case of `c1ccc(-c2cccc(N3CC4(CCNCC4)C3)c2)cc1`, the Potency in assay [1] was > 11.4 µM (inactive); in assay [18], 12.6 µM (active); in assay [6] it was > 46 µM (inactive). Further, the values for the activity change, negative = inhibition in [2], in [3] and in assay [10] were 14.2% (inactive), 6.24% (inactive) and -6.46% (inactive), respectively. Further, the activity, negative = inhibition in assay [4] is 3.73% (inactive). Besides, the Potency result in [8] is “inactive”. In addition, the max response in assay [10] (setting [22]) was -7.34%; in [10] (setting [23]), -10.1%; in assay [21] it was -13.3% (inactive).
As for `Cn1cc(-c2nc3cncnc3n(-c3ccccc3)c2=O)c2ccccc21`, the Potency was > 11.4 µM (inactive) in [1], 1.58 µM (active) in assay [18] and > 9.22 µM (inactive) in [5]. The activity change, negative = inhibition is -24% (inactive) in assay [2] and 11.2% (inactive) in assay [3]. The activity, negative = inhibition in [4] was -2.15% (inactive). Moreover, the Potency entry in assay [19], in assay [11], in assay [12], in assay [13], in [14] and in [15] was “inactive” each time.
